In PubChem BioAssay AID1347426 (Functional Genomics Laboratory (NCATS/FGL), 2020):
In all, about 31,000 sequences went through this assay and about 1,400 (4.5%) were called active. The sample as a whole holds a higher share of actives than the screen did. Unmarked numbers belong to inactive results.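 How the source made its calls: active means median seed-adjusted z-score above 1 or below -1; inactive means the rest.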

Experiment: Novel Modifiers of Survival Motor Neuron (SMN) Protein: Gene Identification via Genome-wide siRNA Screen;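 further: luminescence tracks full-length SMN protein made from the SMN2 reporter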
Details: HEK293T SMN2-luciferase reporter, siRNA knockdown, 72 h; actives lie on both sides
In short: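 HEK293T cells stably carrying an SMN2 promoter/splicing cassette–luciferase reporter were reverse-transfected with 1 pmol siRNA per well (druggable-genome library, 3 siRNAs per gene) and grown 72 h at 37 °C. Luminescence, normalized to negative-control siRNA and log10-transformed, was scored as MAD.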

Sequence	median seed-adjusted z-score
AGUGCGCCCAGAAUCUAAATT against ZNF689	0.448
GGACAGACACGUCAGCAAATT against TMEM171	0.278
CCUCUAACGUACCAUCUAATT against OLAH	-0.44
GAGUCGAGUUUGAUGAAGATT against GSTA4	-0.848
GAAUGAGGCAUAUCAAGCATT against TUBD1	-0.00491
CAUGUGCUAUCGAAAGUAUTT against TCEB1	1.08 (active)
GAUCGUUUCCUAUACAGUATT against ESPL1	0.871
CCAAAGUGGGUGUCAACGATT against BGN	0.376
GAAGUAAGUUUGUUGUAGATT against PGAP1	-0.272
GCAGGUACAUCUCGCCUGATT against ENO1	0.0766
GUUGAGCCCUUGUAUAUUATT against UBE2C	0
GCAACUACGUUGACUUCUATT against CTNND2	-0.0491
CCGGAGAAGUUCAACAGCATT against DGKA	-1.36 (active)
CCCUACAUAGGAAACCUGUTT against PKD1L2	-1.17 (active)
GAAUGGUGUGGAUCUCCUATT against ARPC5	-0.479
GAGUCAGGACAAGAAGAUUTT against PHPT1	1.27 (active)
GGACUUGCUGGAAAGCACATT against NCALD	0
GCAUAGCCCUCAACAAGAATT against IRF6	-1.79 (active)
GCAAGAGAAUUAGAUCAGATT against SLC16A12	0.0219
GACUGACCAUACUGAUAUUTT against NPY5R	0.213
CAUCAUCUCUGGAACUCUUTT against ALAS2	-0.142
GGAAUACCAUGAGCUGUUATT against OSBP	0.256

Sequence	median seed-adjusted z-score
CCACGGCUGCAACAUCUUUTT against PDE2A	-0.2
AGGGCUUCUUGAAUCUCUATT against GSTO2	0.142
GGACAUCUAUGUUAUAUGUTT against TRIM65	-0.599
CCACUCCAUUGAAGAUGUATT against SREBF1	-0.0469
GGAUAUGGUGAGAAUAGAATT against MTHFS	0.166
ACUUCAAGCUCCUAAGCCATT against HBA1	-1.03 (active)
CACUGACUAUUAUCAUUCATT against WHSC1L1	-0.283
GGAAACGACCUGUCAAAGATT against PHAX	-0.0716
GGUUCACGGCUAAAGCAAUTT against DGCR8	-0.266
CAGUCUUGAUUCCACUGAATT against PCDHA3	0.311
GGUGUAUGCUGAGGUGAAATT against EIF2C1	0.215
GGAGAGAGGUCCAGUCUGATT against BIRC7	-1.44 (active)
GACUUGCCCUUACUGCAAATT against RNF175	0.127
GCAUCAUCCAGAGACUGCATT against CCL19	0.0364
GAGAGAAACUGUCAGAGUATT against RNF185	-0.388
GCCUAAAUCCCAAAUCGAATT against CXCL11	-0.135
CGUUCAGUCCGUCACCCAATT against GATAD2A	-0.715
GCCUAAUUGCGGAACAUAUTT against ESCO1	0.755
GGCUAUAGGGUGUAUAUUUTT against CDK8	-1.47 (active)
AACCUAUAAUGAGGAUGUATT against ZNRF2	0
GUGUAUCUAUGGAAGAGCATT against PSMD4	1.46 (active)
GACUCGUUGUUGGUCUAAATT against MAP3K7	-0.23

Sequence	median seed-adjusted z-score
GCCUUAAAGACUUACCGAATT against USPL1	-1.87 (active)
GGAUGGUGGCGUCCAAGAUTT against PSMB10	0.00939
CAAAUACGGUAAUGCUGUATT against COX7B	-1.16 (active)
GGGAAAGCUGGACUACUAATT against PIK3CB	0.0911
AGUACAUCGCGGAUCUGUATT against RCN3	-2.44 (active)
GGCUUAUGGAGAUAUGAAUTT against PPFIA2	0.176
GUAGGACUCUCAUUCGGGATT against CCND1	-0.912
GGUAGCUUCUGAUAAUGAUTT against LEO1	1.2 (active)
UCAUCGGCGUGAUCGUGUATT against CACNG8	0.214
GGAUGCUCCAAGUCUGUCATT against GPR179	-0.513
CAAAGGUUAUUCUGCAUAUTT against CTSO	0.322
UCUUCGAGCAAGAAACUAATT against CD9	-1.02 (active)
CAUAGUCACAUGAUUAAUATT against POSTN	-0.45
GGUAGAAUCUAGGUAUGCATT against RAD51	0.594
GCAGAAUACUUCUAUGAAUTT against WIF1	-0.521
CGAGUGAAAGAAUCAAUAUTT against OXSR1	-0.0682
CCGUAUGAAUGUAAGUAUUTT against ZNF441	0.578
GCCCAUUGACUAUUACUUUTT against AR	-0.559
GCAUCAUCCAGAACACGGATT against ARHGEF18	0.586
CGGAUUCCAGGAAUGCUAATT against EIF5B	1.68 (active)
GCUCUAAACCAGAACGGGATT against ARAP3	-0.00876
GGAAGUAUCAGAUCUUGAATT against CYFIP2	-0.322

Sequence	median seed-adjusted z-score
AGGAUAUUGUGAUUCAGCATT against POLR2G	-4.19 (active)
CCAACGAUCUGGACCGUGUTT against MED16	-0.6
UCAUAAACUUGGAUAAGCATT against NRIP3	-0.699
GCUUUACAUGGUUUUCGAATT against CASK	-0.422
GAAAGGAUCAGUGUCGAUATT against OCRL	-0.545
GCUCAAAGGUCUCACCUGCTT against SLC35A2	1.06 (active)
UCACUGUCCCAGACACCAATT against EPO	0.148
UCUACAAGCUGGACCCUGATT against MYO1G	-0.907
CGUCAUCUUUGCGAAGAUUTT against EHD2	0.0989
GCAAUUGAAUAUUGGAGUUTT against MED17	-2.06 (active)
GCUCUUUGCCGUUUCUAAUTT against SLC29A2	-0.0569
GGAAUGUCACGGCUAAUCATT against PITPNM3	-0.0378
AGUCAGCUCCGAUACUUCATT against CAPN10	0.364
GCUCUUCGGGAGAAUCUUUTT against CTNNAL1	0.229
GCAGUAUGCAGAUUGUUCATT against FGL1	-0.259
CAAGAAUCAUUAAUACAAATT against CCL2	0.651
GCAACAUCGUGUUCUUGAATT against GAL3ST1	0.263
GUUGUGGUCUGAUCAGUUATT against TUBA1A	0.284
GCGUGAAUGAGGUGGAUUATT against ETNK2	-0.74
GGACGAGAGAUGUACAUUATT against CNGA1	-1.08 (active)
CCUCGACCCUGUUUCUUAUTT against ARL4D	-0.523
CACUGGAGACUUUCGCUUUTT against ZNF813	0.127

Sequence	median seed-adjusted z-score
GCACCGUGGUGUCAACCAUTT against KCNK12	1.04 (active)
GGCUCAAUAUGGAGGAUUATT against NPR3	-0.436
CGACAAGAUCAAAUACCCATT against LZTR1	0.293
UGAAAAACAUUAACAAGCATT against RNASE7	1.07 (active)
CUAUCACUGUCUCAAGUCATT against ITGA10	0.378
ACGUGGAAGUGACCCGGAATT against MTX1	-0.159
CAUCCAUAAUUGGUGUAAATT against KIF20B	0
CCUGCAAGCUGUCAACUUUTT against PRKACA	-0.137
CCUUAUCGCUAGAUGUCAATT against GRM3	-0.401
GCGUAAUUUGGACCUCUUUTT against ZDHHC21	0.216
CAAAUCGCCUAAUAAACUUTT against KRT33B	0.04
GGUGAAUGCUGAUGACUCUTT against CLDN16	-0.868
GCAGUAUAUUACAAACAAATT against NAT2	-0.0495
CCAAGUAUCUGGUGGUGAATT against NDUFV1	-0.653
CAAUCAAAGGGAAACUUGATT against TPT1	0.236
GUGUAUUACCUGAGAAUCATT against CYP24A1	0.136
GCGUAGUUAUAGAAGUAGATT against RBMX2	-0.585
CGGAGAAGAUGUUCGCCGATT against SIL1	0.0292
CCGCUGUUAUCAUUACCAUTT against KIR2DL5B	1.72 (active)
GAUAAUGGAAGGUGAAUUUTT against PMS2L3	0.175
